This note sets out measurements from PubChem BioAssay (Tox21).

Records with an inconclusive call do not appear. Values without a mark were called inactive. Unless noted, calls come from the whole dose curve.
% is set by controls: 0 for no effect and ±100 for the full control effect.

The first assay in a line: qHTS assay to identify small molecule agonists of the NFkB signaling pathway - cell viability counter screen (AID 1159515). Note: nearly all actives have a fitted effect of over 55% in size. The conditions noted are these: NFkB-bla ME-180 viability, CellTiter-Glo luminescence, 5 h; series mostly up to 61 µM; activity, negative = cytotoxic: at the top concentration. The gist of the method: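 NFkB-bla ME-180 cells, 2,000/well, were plated overnight at 37 C, 5% CO2, then exposed to compounds in DMSO for 5 hr. After the bla FRET read, CellTiter-Glo was added to the same wells; luminescence was read after 30 min at room temperature.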
On the technique in general: qHTS replaces the single test concentration by a dilution series.
For `Cc1ncc(CSSCc2cnc(C)c(O)c2CO)c(CO)c1O`, the “activity, negative = cytotoxic” value was 5.6%.
Same read-out and setting: with `CCCCCCC(CCCCCCCCCCC(=O)OCC(COC(C)=O)OC(C)=O)OC(C)=O` (stereo unspecified) the figure was 1.73%; with `NC(=O)Nc1nc2ccccc2[nH]1`, 13.1%; with `Cc1nc(-c2ccc(OCC(C)C)c(C#N)c2)sc1C(=O)O`, 6.56%.
On the same count and under the same terms, then `CC(C)[C@H](N)C(=O)OCCOCn1cnc2c(=O)[nH]c(N)nc21`, with 4.28%; and `O=C(O)C(O)[C@H](O)[C@@H](O)[C@H](O)[C@H](O)CO` (stereo partly specified), with -3.69% [at 78.8 µM]; and `CC(O)CN(CCCN(C)C)CCCN(C)C` (stereo unspecified), with 14.5%.
On to `Cc1cc(C)c(NC(=O)CN(CC(=O)O)CC(=O)O)c(C)c1Br`, for which the “activity, negative = cytotoxic” value was -1.05%.
On the same count and under the same terms, then `CCCC=O`, with -2.78%; and `CC(C)(O)C(=O)c1ccc(OCCO)cc1`, with 7.54%.
In the case of `CC(C)(O)c1ccccc1`, the “activity, negative = cytotoxic” value is 3.23%.
The same measure, in the same setting: with `CCc1cc(S(=O)(=O)O)c2cc(C(C)C)cccc1-2` the figure was -1.33%; with `Cc1onc(-c2ccccc2)c1-c1ccc(S(N)(=O)=O)cc1`, -7.16%.
The same measure, in the same setting: then `N#CCc1ccccc1[N+](=O)[O-]`, with 3.48%; and `O=C1C(CCS(=O)c2ccccc2)C(=O)N(c2ccccc2)N1c1ccccc1` (stereo unspecified), with -1.23%; and `CCOC(=O)Cn1c(=O)sc2cccc(Cl)c21`, with -12.2%.
Take `O=C(O)c1cccc(C(=O)O)n1`: the “activity, negative = cytotoxic” value is 5.24%.
On to `CCCCCC[C@@H](CCC)C(=O)O`, for which the “activity, negative = cytotoxic” value is 7.64%.
Same read-out and setting: then `Cc1cc(C)cc(OCC2CNC(=O)O2)c1` (stereo unspecified), with 1.62%.
Same read-out and setting: with `NC(=O)c1ncn([C@@H]2O[C@H](CO)[C@@H](O)[C@H]2O)c1O` the figure was 0.799%.
The same measure, in the same setting: with `NCCN1CCNC1=O` the figure was 5.93%; with `O=C(O)/C=C/c1ccc(Cn2ccnc2)cc1`, -30.8%; with `CSc1ccc(C=O)cc1`, -1.42%.
In the case of `CCC(C)(C)C1CCC(OC)CC1` (stereo unspecified), the “activity, negative = cytotoxic” value is -3.34%.
On to `C=CCSCC1Nc2cc(Cl)c(S(N)(=O)=O)cc2S(=O)(=O)N1` (stereo unspecified), for which the “activity, negative = cytotoxic” value was -21.5%.
Same read-out and setting: then `C[C@H]1O[C@@H](n2cc(F)c(=O)[nH]c2=O)[C@H](O)[C@@H]1O`, with -12.6%; and `Cc1c(F)cc2c(=O)c(C(=O)O)cn3c2c1CCC3C` (stereo unspecified), with -0.164%.
Same read-out and setting: with `CCCOCC(C)OCC(C)O` (stereo unspecified) the figure was 26.2% [at 78.8 µM].
Take `C#CC(O)CCCCC` (stereo unspecified): the “activity, negative = cytotoxic” value was 0% [at 78.8 µM].
Same read-out and setting: with `CC(C)N1C(=O)c2ccccc2C1=O` the figure was 12.1%; with `O=S(=O)(O)c1ccccc1O`, -1.3%; with `NS(=O)(=O)c1cc2c(cc1Cl)NC(CSCc1ccccc1)=NS2(=O)=O`, -20.1%.
Still for that read-out and setting: then `CC(=O)c1ccc(C)cc1`, with 13%; and `CC(CCO)CCCC(C)(C)O` (stereo unspecified), with 0.35%.
Same read-out and setting: with `CC1(C)OC(=O)Nc2ccc(Br)cc21` the figure was 8%.
Take `CCCCCCCCN(C)CCCCCCCC`: the “activity, negative = cytotoxic” value is 10.2% [at 78.8 µM].
Same read-out and setting: with `CC(C)COC(=O)c1ccccc1O` the figure was 2.5%.
Turning to `CCCCC=O`, the “activity, negative = cytotoxic” value is -8.19%.

A further assay in a line: qHTS assay to identify small molecule agonists of the endoplasmic reticulum stress response signaling pathway (AID 1159516; active = well fitted activation curve with a large enough effect in the signal ratio in the repeat runs, not every such curve was filed as active; the % refers to the signal ratio). Conditions: ESRE-bla HeLa, ER stress beta-lactamase reporter, 5 h; series mostly up to 61 µM; activation: at the top concentration. An outline of the steps:
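CellSensor ESRE-bla HeLa cells, carrying a beta-lactamase reporter driven by the ER stress response element, were plated overnight and exposed to compounds for 5 hr at 37 C. Reporter activity was read as FRET substrate fluorescence after 2 hr at room temperature.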
Consider `Cc1ncc(CSSCc2cnc(C)c(O)c2CO)c(CO)c1O`, for which the “activation” value was -0.158%.
Same read-out and setting: then `CCCCCCC(CCCCCCCCCCC(=O)OCC(COC(C)=O)OC(C)=O)OC(C)=O` (stereo unspecified), with 3.49%; and `NC(=O)Nc1nc2ccccc2[nH]1`, with -3.01%.
Same read-out and setting: with `Cc1nc(-c2ccc(OCC(C)C)c(C#N)c2)sc1C(=O)O` the figure was -3.57%; with `CC(C)[C@H](N)C(=O)OCCOCn1cnc2c(=O)[nH]c(N)nc21`, 4.02%; with `O=C(O)C(O)[C@H](O)[C@@H](O)[C@H](O)[C@H](O)CO` (stereo partly specified), 1.87% [at 78.8 µM].
Same read-out and setting: with `CC(O)CN(CCCN(C)C)CCCN(C)C` (stereo unspecified) the figure was 2.91%; with `Cc1cc(C)c(NC(=O)CN(CC(=O)O)CC(=O)O)c(C)c1Br`, 0.0844%; with `CCCC=O`, -0.0877%.
Turning to `CC(C)(O)C(=O)c1ccc(OCCO)cc1`, the “activation” value is -0.489%.
Same read-out and setting: with `CC(C)(O)c1ccccc1` the figure was 0.112%; with `CCc1cc(S(=O)(=O)O)c2cc(C(C)C)cccc1-2`, 0.587%; with `Cc1onc(-c2ccccc2)c1-c1ccc(S(N)(=O)=O)cc1`, -1.97%.
With `N#CCc1ccccc1[N+](=O)[O-]`, the “activation” value was 0.783%.
In the case of `O=C1C(CCS(=O)c2ccccc2)C(=O)N(c2ccccc2)N1c1ccccc1` (stereo unspecified), the “activation” value is 0.137%.
With `CCOC(=O)Cn1c(=O)sc2cccc(Cl)c21`, the “activation” value is -3.52%.
Same read-out and setting: with `O=C(O)c1cccc(C(=O)O)n1` the figure was -0.358%; with `CCCCCC[C@@H](CCC)C(=O)O`, 8.89%.
Same read-out and setting: with `Cc1cc(C)cc(OCC2CNC(=O)O2)c1` (stereo unspecified) the figure was -3.56%; with `NC(=O)c1ncn([C@@H]2O[C@H](CO)[C@@H](O)[C@H]2O)c1O`, -3.7%.
On the same count and under the same terms, with `NCCN1CCNC1=O` the figure was -0.223%; with `O=C(O)/C=C/c1ccc(Cn2ccnc2)cc1`, 0.632%; with `CSc1ccc(C=O)cc1`, 0.0559%.
With `CCC(C)(C)C1CCC(OC)CC1` (stereo unspecified), the “activation” value is -0.334%.
Still for that read-out and setting: with `C=CCSCC1Nc2cc(Cl)c(S(N)(=O)=O)cc2S(=O)(=O)N1` (stereo unspecified) the figure was 4.59%; with `C[C@H]1O[C@@H](n2cc(F)c(=O)[nH]c2=O)[C@H](O)[C@@H]1O`, 1.56%.
The same measure, in the same setting: with `Cc1c(F)cc2c(=O)c(C(=O)O)cn3c2c1CCC3C` (stereo unspecified) the figure was -0.86%.
Regarding `CCCOCC(C)OCC(C)O` (stereo unspecified), the “activation” value was 1.2% [at 78.8 µM].
On the same count and under the same terms, then `C#CC(O)CCCCC` (stereo unspecified), with -1.86% [at 78.8 µM].
Consider `CC(C)N1C(=O)c2ccccc2C1=O`, for which the “activation” value was 0.0333%.
Still for that read-out and setting: then `O=S(=O)(O)c1ccccc1O`, with 0.507%.
For the molecule `NS(=O)(=O)c1cc2c(cc1Cl)NC(CSCc1ccccc1)=NS2(=O)=O`, the “activation” value is 0.109%.
Same read-out and setting: with `CC(=O)c1ccc(C)cc1` the figure was 0.165%; with `CC(CCO)CCCC(C)(C)O` (stereo unspecified), -6.65%.
With `CC1(C)OC(=O)Nc2ccc(Br)cc21`, the “activation” value was 0.0207%.
Still for that read-out and setting: then `CCCCCCCCN(C)CCCCCCCC`, with -1.12% [at 78.8 µM].
Still for that read-out and setting: with `CC(C)COC(=O)c1ccccc1O` the figure was -0.7%.
Still for that read-out and setting: with `CCCCC=O` the figure was 2.94%.
